Test results: the supplement of paper PMC10849652
Targets with a hit are over-represented here; the source holds about 8,800 in all. About 0.5% of all pairs of compound and target were hits.

Legend:
Assay in all cases: log2 fold change, soluble protein after heating vs DMSO (PISA); higher = thermal stabilisation; K562 lysate, 10 uM; active = over 0.2 and 3.5 SD of the protein, either way, in both replicates (recomputed)
[1] = compound: C1=CC=C(C=C1)[C@H](COC2=CC3=C(C=C2)NC(=O)N3)NC(=O)C4=CC=CN(C4=O)CC5=CC(=C(C=C5)F)F
Procedure, shortened: (§1)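 Dounce homogenisation of K562 pellets in PBS pH 7.4 with 1 mM MgCl2 produced a crude extract, used at 1 mg/mL protein. Exposure to 10 μM compound lasted 30 min, and aliquots were then heated for 3 min across 48°C-58°C, pooled and brought to 0.5% NP-40 at 4°C. The supernatant after 21,000xg for 90 min was quantified by TMTpro 16plex LC-MS/MS with channel sums equalised. Duplicate values are given as log-two fold change in thermal stability relative to solvent controls.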

[2] = compound: CC1=C(SC2=C1C(=N[C@H](C3=NN=C(N32)C)CC(=O)N)C4=CC=C(C=C4)Cl)C
Procedure, shortened: as §1

[3] = compound: CC1=C2C(=CC=C1)N=C(N(C2=O)C3=CC=CC=C3C)CN4C=NC5=C(N=CN=C54)N
Procedure, shortened: as §1

[4] = compound: Cc1sc2c(c1C)C(c1ccc(Cl)cc1)=N[C@@H](CC(=O)OC(C)(C)C)c1nnc(C)n1-2
Procedure, shortened: as §1

[5] = compound: c1ccc([C@@H]2C[C@H]2NC2CCNCC2)cc1
Procedure, shortened: as §1

Measured: log2 fold change

MLLT11 (UniProt Q13015)
Sequence of UniProt Q13015 (Q13015 whole entry, looked up): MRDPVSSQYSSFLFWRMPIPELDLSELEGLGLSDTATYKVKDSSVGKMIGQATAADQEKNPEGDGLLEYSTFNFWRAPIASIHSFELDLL
inactive: [1] 0.007 | [2] -0.048 | [3] 0.109 | [4] -0.037 | [5] 0.003

MIF (UniProt P14174)
inactive: [1] 0.046 | [2] 0.022 | [3] -0.043 | [4] -0.013 | [5] -0.09

MRPL10 isoform 2 (UniProt Q7Z7H8)
inactive: [1] -0.053 | [2] 0.097 | [3] 0.023 | [4] -0.026 | [5] 0.016

MARF1 (UniProt Q9Y4F3)
inactive: [1] -0.052 | [2] 0.013 | [3] 0.175 | [4] 0.024 | [5] -0.023

KLC1 isoform 6 (UniProt Q07866)
inactive: [1] 0.001 | [2] 0.014 | [3] 0.027 | [4] 0.001 | [5] 0.033

MED16 (UniProt Q9Y2X0)
inactive: [1] 0.019 | [2] 0.022 | [3] 0.029 | [4] 0.001 | [5] 0.087

LRCH3 (UniProt Q96II8)
inactive: [1] -0.038 | [2] -0.044 | [3] 0.025 | [4] -0.014 | [5] -0.028

LAMP1 (UniProt P11279)
inactive: [1] -0.006 | [2] 0.008 | [3] 0.017 | [4] -0.125 | [5] -0.299

MIF4GD isoform 3 (UniProt A9UHW6)
inactive: [1] -0.046 | [2] -0.033 | [3] 0.005 | [4] -0.051 | [5] -0.029

KIF22 (UniProt Q14807)
inactive: [1] 0.047 | [2] 0.077 | [3] 0.014 | [4] -0.159 | [5] -0.198

LIG3 (UniProt P49916)
Sequence of UniProt P49916 (P49916 whole entry, looked up): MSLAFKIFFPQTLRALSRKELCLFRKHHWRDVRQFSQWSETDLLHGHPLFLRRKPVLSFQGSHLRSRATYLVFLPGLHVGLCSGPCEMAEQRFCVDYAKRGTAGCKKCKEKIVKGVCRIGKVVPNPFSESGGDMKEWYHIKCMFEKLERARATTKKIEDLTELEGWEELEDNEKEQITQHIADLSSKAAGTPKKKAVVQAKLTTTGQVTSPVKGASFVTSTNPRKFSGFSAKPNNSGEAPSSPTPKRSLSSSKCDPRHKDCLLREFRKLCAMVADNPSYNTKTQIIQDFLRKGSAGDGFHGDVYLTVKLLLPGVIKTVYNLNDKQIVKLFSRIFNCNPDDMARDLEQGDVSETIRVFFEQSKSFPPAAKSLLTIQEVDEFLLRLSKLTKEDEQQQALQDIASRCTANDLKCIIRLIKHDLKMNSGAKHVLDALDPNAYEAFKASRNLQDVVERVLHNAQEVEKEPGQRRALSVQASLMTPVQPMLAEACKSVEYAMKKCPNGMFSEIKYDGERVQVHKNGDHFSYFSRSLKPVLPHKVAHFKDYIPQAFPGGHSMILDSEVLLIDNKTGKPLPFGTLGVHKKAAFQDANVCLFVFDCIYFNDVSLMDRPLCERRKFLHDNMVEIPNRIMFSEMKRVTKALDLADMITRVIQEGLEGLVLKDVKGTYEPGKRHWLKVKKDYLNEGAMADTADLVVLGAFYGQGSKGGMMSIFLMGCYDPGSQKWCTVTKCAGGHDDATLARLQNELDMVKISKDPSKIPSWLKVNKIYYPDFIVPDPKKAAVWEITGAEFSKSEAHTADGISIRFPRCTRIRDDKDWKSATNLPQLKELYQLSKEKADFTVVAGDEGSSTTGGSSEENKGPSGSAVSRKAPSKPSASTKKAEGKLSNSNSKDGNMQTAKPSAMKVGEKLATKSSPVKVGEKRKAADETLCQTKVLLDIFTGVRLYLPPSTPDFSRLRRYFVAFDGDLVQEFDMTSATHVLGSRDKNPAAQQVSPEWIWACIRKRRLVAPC
inactive: [1] -0.003 | [2] -0.018 | [3] -0.014 | [4] -0.035 | [5] 0.021

MAPKAPK3 (UniProt Q16644)
inactive: [1] 0.03 | [2] -0.031 | [3] -0.005 | [4] 0.009 | [5] 0.019

MAST2 (UniProt Q6P0Q8)
Sequence of UniProt Q6P0Q8 (Q6P0Q8 whole entry, looked up): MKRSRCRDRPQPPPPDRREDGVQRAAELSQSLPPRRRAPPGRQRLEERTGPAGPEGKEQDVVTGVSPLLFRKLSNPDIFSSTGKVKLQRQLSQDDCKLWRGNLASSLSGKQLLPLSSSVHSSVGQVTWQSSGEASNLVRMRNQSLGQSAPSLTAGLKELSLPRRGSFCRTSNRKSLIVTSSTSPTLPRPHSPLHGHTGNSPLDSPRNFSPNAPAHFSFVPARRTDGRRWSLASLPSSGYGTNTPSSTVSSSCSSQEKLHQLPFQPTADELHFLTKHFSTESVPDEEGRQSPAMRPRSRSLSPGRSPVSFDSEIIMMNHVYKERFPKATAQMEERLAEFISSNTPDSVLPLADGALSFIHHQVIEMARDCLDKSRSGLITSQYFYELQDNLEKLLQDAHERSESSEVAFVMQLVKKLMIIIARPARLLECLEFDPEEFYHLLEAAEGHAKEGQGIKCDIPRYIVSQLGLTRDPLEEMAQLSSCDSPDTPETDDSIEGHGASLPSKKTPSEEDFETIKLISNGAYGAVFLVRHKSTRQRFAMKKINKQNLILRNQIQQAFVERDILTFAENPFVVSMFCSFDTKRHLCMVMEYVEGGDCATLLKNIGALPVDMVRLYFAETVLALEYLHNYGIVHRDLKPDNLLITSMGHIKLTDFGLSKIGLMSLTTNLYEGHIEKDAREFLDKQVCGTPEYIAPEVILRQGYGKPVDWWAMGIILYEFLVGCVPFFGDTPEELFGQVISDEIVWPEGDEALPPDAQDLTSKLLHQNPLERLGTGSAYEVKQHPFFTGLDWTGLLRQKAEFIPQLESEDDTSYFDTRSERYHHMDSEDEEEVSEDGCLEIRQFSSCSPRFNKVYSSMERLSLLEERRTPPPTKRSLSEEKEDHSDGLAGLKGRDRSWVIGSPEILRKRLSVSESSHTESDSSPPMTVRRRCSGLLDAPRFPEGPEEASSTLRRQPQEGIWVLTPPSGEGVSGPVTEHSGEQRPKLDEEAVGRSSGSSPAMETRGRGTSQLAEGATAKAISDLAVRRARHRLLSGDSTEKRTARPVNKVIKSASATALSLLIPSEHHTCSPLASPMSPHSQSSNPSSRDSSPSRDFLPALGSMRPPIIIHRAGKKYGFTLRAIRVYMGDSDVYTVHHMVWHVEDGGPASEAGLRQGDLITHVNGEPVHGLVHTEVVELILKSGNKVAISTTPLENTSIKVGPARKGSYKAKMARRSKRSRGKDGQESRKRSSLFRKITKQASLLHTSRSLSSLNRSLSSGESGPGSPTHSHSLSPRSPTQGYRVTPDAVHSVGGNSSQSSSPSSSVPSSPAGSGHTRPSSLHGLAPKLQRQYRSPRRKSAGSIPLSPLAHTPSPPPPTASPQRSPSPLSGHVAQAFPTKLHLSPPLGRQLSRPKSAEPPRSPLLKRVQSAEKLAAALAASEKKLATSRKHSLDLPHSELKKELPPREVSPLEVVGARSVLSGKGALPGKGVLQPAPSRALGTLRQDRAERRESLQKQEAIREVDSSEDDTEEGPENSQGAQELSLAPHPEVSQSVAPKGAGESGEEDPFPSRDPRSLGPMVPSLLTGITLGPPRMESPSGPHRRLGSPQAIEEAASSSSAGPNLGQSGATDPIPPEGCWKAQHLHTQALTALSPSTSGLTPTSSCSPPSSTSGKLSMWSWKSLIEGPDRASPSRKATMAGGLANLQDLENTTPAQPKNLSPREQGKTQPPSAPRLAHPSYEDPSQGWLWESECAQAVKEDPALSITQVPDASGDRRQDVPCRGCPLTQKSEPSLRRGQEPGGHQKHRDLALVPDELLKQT
inactive: [1] -0.257 | [2] 0.027 | [3] 0.073 | [4] -0.074 | [5] -0.028

MAP4 (UniProt P27816)
inactive: [1] 0.027 | [2] 0.012 | [3] -0.012 | [4] -0.027 | [5] -0.043

MLXIP (UniProt Q9HAP2)
inactive: [1] -0.063 | [2] 0.005 | [3] 0.018 | [4] 0.031 | [5] -0.025

MICU2 (UniProt Q8IYU8)
inactive: [1] -0.132 | [2] -0.069 | [3] 0.049 | [4] -0.072 | [5] -0.002

MGAT5 (UniProt Q09328)
Sequence of UniProt Q09328 (Q09328 whole entry, looked up): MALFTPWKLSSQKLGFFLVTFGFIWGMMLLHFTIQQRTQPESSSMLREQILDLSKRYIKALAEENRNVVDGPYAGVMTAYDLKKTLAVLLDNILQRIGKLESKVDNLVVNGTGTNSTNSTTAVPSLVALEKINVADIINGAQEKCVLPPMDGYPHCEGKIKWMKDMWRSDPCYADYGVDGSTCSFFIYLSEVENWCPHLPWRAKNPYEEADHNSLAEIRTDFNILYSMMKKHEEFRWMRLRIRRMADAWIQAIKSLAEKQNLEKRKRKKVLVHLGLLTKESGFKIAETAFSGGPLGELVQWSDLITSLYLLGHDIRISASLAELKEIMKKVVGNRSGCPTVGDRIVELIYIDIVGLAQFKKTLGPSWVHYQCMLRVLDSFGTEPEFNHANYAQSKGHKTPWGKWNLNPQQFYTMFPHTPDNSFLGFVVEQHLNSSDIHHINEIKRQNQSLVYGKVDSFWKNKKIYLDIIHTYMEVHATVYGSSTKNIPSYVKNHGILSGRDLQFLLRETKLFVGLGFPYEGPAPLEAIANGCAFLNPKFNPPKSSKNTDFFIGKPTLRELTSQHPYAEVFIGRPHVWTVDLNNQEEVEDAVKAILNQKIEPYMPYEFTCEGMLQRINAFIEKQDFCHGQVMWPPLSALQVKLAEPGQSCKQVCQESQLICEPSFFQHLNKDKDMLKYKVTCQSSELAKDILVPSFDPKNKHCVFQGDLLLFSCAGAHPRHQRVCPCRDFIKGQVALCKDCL
inactive: [1] 0.088 | [2] -0.027 | [3] -0.171 | [4] 0.017 | [5] 0.083

MAPK12 (UniProt P53778)
Sequence of UniProt P53778 (P53778 whole entry, looked up): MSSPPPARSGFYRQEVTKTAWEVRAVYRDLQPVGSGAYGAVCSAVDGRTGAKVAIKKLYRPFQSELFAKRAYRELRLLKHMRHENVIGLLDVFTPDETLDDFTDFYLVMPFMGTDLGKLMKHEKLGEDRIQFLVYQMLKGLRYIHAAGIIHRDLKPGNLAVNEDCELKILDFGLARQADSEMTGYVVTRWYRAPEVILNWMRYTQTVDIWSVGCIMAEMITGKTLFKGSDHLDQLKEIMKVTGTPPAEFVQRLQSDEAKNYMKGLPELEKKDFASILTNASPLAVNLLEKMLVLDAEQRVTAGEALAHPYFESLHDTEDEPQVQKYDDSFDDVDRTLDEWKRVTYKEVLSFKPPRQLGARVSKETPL
inactive: [1] 0.029 | [2] 0.068 | [3] -0.015 | [4] -0.002 | [5] 0.307

MACROD1 (UniProt Q9BQ69)
inactive: [1] 0.048 | [2] 0.022 | [3] 0.004 | [4] 0.049 | [5] 0.075

MIPEP (UniProt Q99797)
inactive: [1] 0.015 | [2] -0.019 | [3] 0.052 | [4] 0.028 | [5] -0.008

MOCS3 (UniProt O95396)
inactive: [1] -0.056 | [2] -0.019 | [3] 0.278 | [4] 0.025 | [5] -0.176

MBTPS1 (UniProt Q14703)
Sequence of UniProt Q14703 (Q14703 whole entry, looked up): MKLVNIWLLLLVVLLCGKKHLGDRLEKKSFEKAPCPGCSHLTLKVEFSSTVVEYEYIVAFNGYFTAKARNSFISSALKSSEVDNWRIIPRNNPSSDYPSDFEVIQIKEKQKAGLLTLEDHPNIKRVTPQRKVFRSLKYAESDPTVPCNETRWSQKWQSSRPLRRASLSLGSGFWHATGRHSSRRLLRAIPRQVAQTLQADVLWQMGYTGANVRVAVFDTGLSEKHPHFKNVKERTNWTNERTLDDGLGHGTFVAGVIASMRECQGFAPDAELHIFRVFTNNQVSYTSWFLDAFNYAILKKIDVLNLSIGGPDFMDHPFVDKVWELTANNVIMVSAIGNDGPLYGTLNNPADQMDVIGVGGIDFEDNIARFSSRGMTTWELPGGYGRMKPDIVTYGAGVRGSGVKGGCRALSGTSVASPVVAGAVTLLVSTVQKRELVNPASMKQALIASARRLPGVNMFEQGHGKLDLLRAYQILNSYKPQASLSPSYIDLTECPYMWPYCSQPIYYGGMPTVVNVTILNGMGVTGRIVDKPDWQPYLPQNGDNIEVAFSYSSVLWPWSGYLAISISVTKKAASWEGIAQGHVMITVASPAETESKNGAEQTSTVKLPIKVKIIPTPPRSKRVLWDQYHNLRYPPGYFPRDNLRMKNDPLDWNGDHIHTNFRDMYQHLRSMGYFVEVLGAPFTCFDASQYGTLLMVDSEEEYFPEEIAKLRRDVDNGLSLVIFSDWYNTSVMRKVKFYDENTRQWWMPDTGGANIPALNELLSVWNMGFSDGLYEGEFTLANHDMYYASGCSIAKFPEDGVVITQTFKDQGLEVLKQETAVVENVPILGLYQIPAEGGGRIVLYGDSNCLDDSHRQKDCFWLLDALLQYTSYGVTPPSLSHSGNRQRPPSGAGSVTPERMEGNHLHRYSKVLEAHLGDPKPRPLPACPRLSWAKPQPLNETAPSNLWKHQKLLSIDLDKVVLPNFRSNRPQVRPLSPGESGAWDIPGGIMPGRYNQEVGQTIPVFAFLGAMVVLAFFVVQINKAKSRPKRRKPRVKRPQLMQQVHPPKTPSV
inactive: [2] 0.141 | [3] 0.079 | [4] -0.063 | [5] 0.017
active: [1] -0.317

KLHL36 (UniProt Q8N4N3)
inactive: [1] -0.072 | [2] -0.086 | [3] -0.018 | [4] -0.011 | [5] 0.074

LUZP1 (UniProt Q86V48)
inactive: [1] 0.039 | [2] -0.113 | [3] 0.032 | [4] 0.007 | [5] -0.056

MORC2 (UniProt Q9Y6X9)
inactive: [1] -0.068 | [2] 0.043 | [3] 0.049 | [4] -0.014 | [5] 0.018

MARCHF6 (UniProt O60337)
inactive: [1] -0.269 | [2] -0.192 | [3] -0.107 | [4] -0.082 | [5] 0.029

LAGE3 (UniProt Q14657)
inactive: [1] 0.067 | [2] -0.058 | [3] -0.087 | [4] -0.044 | [5] 0.018

MRPL28 (UniProt Q13084)
inactive: [1] -0.002 | [2] -0.062 | [3] -0.026 | [4] 0.066 | [5] 0.356

MRPL19 (UniProt P49406)
inactive: [1] 0.017 | [2] -0.064 | [3] 0.011 | [4] -0.065 | [5] 0.019

MCU (UniProt Q8NE86)
inactive: [1] 0.021 | [2] 0.028 | [3] -0.031 | [4] -0.023 | [5] 0.015

KIF15 (UniProt Q9NS87)
inactive: [1] -0.008 | [2] -0.003 | [3] 0.021 | [4] -0.02 | [5] 0.013

KMT2A isoform 3 (UniProt Q03164)
inactive: [1] 0.043 | [2] 0.09 | [3] -0.009 | [4] -0.025 | [5] 0.016

MED14 (UniProt O60244)
inactive: [1] -0.037 | [2] 0.035 | [3] 0.034 | [4] -0.029 | [5] 0

MANEA (UniProt Q5SRI9)
inactive: [1] 0.146 | [2] -0.009 | [3] 0.044 | [4] 0.029 | [5] -0.161

KIF26A (UniProt Q9ULI4)
inactive: [1] 0.044 | [2] -0.011 | [3] 0.053 | [4] 0.09 | [5] -0.018

LARS2 (UniProt Q15031)
inactive: [1] -0.07 | [2] -0.072 | [3] -0.019 | [4] 0.066 | [5] 0.064
